# Results from PubChem BioAssay (Tox21).
# Unmarked numbers belong to inactive results. Results filed as inconclusive are left out. A call without a number means that no potency is given here. Calls of active or inactive are those of the source. Calls come from the whole dose curve; as a rule, active = well fitted curve in the direction sought with a large enough effect in the repeat runs; inconclusive = weak or mixed curves; inactive = no such curve, though single readings can be large; an effect the other way counts as inactive or inconclusive.
# How the values were obtained:
# [1] = qHTS RealTime-Glo MT Cell Viability Assay in HepG2 cells - 24 hour (AID 1224867); note: nearly all actives have a fitted effect of over 50% in size
# Procedure, shortened: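 HepG2 cells were seeded at 600 cells/well together with NanoLuc luciferase and a cell-permeant prosubstrate, preincubated 5 h at 37 C/5% CO2, then pin-dosed with compounds in DMSO. Nonlytic luminescence from viable cells was read at each time point.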
# [2] = qHTS RealTime-Glo MT Cell Viability Assay in HEK293 cells - 32 hour (AID 1224868); note: top concentration of the series differs between compounds; nearly all actives have a fitted effect of over 50% in size
# Procedure, shortened: (§1)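 HEK293 cells were seeded at 600 cells/well together with NanoLuc luciferase and cell-permeant prosubstrate, preincubated 5 h at 37 C/5% CO2, then given compound in DMSO by pintool. Luminescence from viable-cell prosubstrate reduction was read repeatedly over 40 h.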
# [3] = A CellTox Green Cytotoxicity Assay to monitor cytotoxicity in HEK293 cells - 0 hour (AID 1224869); note: nearly all actives have a fitted effect of over 50% in size; note: potency is the fitted concentration of half-maximal effect
# Procedure, shortened: (§2)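 Real-time, in one plate: 600 HEK293 cells/well with dead-cell DNA dye, pinned compound after 5 h, 37 C incubation over 40 h; viable cells give no appreciable fluorescence.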
# [4] = A CellTox Green Cytotoxicity Assay to monitor cytotoxicity in HEK293 cells - 40 hour (AID 1224871); note: nearly all actives have a fitted effect of over 45% in size; note: potency is the fitted concentration of half-maximal effect
# Procedure, shortened: as §2
# [5] = qHTS RealTime-Glo MT Cell Viability Assay in HEK293 cells - 16 hour (AID 1224872); note: top concentration of the series differs between compounds; nearly all actives have a fitted effect of over 50% in size
# Procedure, shortened: as §1
# [6] = qHTS RealTime-Glo MT Cell Viability Assay in HepG2 cells - 8 hour (AID 1224873); note: nearly all actives have a fitted effect of over 55% in size
# Procedure, shortened: (§3)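 HepG2 cells (600/well) mixed with RealTime-Glo MT reagent, settled 5 h at 37 C/5% CO2 before compound addition. Nonlytic NanoLuc luminescence from viable-cell prosubstrate reduction read repeatedly during 40 h treatment at 37 C.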
# [7] = qHTS RealTime-Glo MT Cell Viability Assay in HEK293 cells - 40 hour (AID 1224874); conditions: RealTime-Glo luminescence; max response: hits give low values; note: nearly all actives have a fitted effect of over 50% in size
# Procedure, shortened: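 Kinetic, non-lysing viability readout. Seed HEK293 (600/well) with reagent, incubate 5 h at 37 C/5% CO2, pin 23 nL compound in DMSO, incubate at 37 C, read luminescence at 0, 8, 16, 24, 32, 40 h.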
# [8] = A CellTox Green Cytotoxicity Assay to monitor cytotoxicity in HEK293 cells - 24 hour (AID 1224875); note: nearly all actives have a fitted effect of over 45% in size; note: potency is the fitted concentration of half-maximal effect; for activity change: series mostly up to about 77 µM
# Procedure, shortened: as §2
# [9] = qHTS RealTime-Glo MT Cell Viability Assay in HepG2 cells - 40 hour (AID 1224870); note: nearly all actives have a fitted effect of over 50% in size
# Procedure, shortened: as §3
smiles,measurement,setting,value
O=C(Cn1ccnc1[N+](=O)[O-])NCc1ccccc1,outcome,[1],inactive
same,Potency,[2],inactive
same,Potency,[3],inactive
same,Potency,[4],inactive
same,Potency,[5],inactive
same,outcome,[6],inactive
same,max response,[7],-1.45%
same,Potency,[8],inactive
CO[Si](CCCn1c(=O)n(CCC[Si](OC)(OC)OC)c(=O)n(CCC[Si](OC)(OC)OC)c1=O)(OC)OC,outcome,[1],inactive
same,Potency,[2],inactive
same,Potency,[3],inactive
same,Potency,[4],inactive
same,Potency,[5],inactive
same,outcome,[6],inactive
same,max response,[7],1.02%
same,Potency,[8],inactive
CC(=O)OC(C)=O,outcome,[1],inactive
same,Potency,[2],inactive
same,Potency,[3],inactive
same,Potency,[4],inactive
same,Potency,[5],inactive
same,outcome,[6],inactive
same,max response,[7],9.5%
same,Potency,[8],inactive
CC(=O)CCC1=C(C)CCCC1(C)C,outcome,[1],inactive
same,Potency,[2],inactive
same,Potency,[3],inactive
same,outcome,[9],inactive
same,Potency,[5],inactive
same,outcome,[6],inactive
same,max response,[7],-7.96%
same,Potency,[8],inactive
CCOC(CN1CCN(CC(C)C(=O)c2ccccc2)CC1)c1ccccc1 (stereo not drawn),"activity change, negative = cytotoxicity",[1],-0.414% [at 15.8 µM]
same,"activity change, negative = cytotoxic",[2],-29.5% [at 15.8 µM]
same,cytotoxicity,[3],-3.29% [at 15.8 µM]
same,"activity change, negative = cytotoxic",[9],0.0501% [at 15.8 µM]
same,cytotoxicity increase,[4],-2.53% [at 15.8 µM]
same,"viability change, negative = cytotoxic",[6],-2.57% [at 15.8 µM]
same,max response,[7],-27.6%
same,activity change,[8],"-4.62% [at 15.8 µM, hits give high values]"
C=CCOC(=O)CCCCCC,outcome,[1],inactive
same,Potency,[2],inactive
same,Potency,[3],inactive
same,Potency,[4],inactive
same,Potency,[5],inactive
same,outcome,[6],inactive
same,max response,[7],3.28%
same,Potency,[8],inactive
CC(=O)OCC(=O)Nc1cc(C#N)cc(NC(=O)COC(C)=O)c1Cl,outcome,[1],inactive
same,Potency,[2],inactive
same,Potency,[3],inactive
same,Potency,[4],inactive
same,Potency,[5],inactive
same,outcome,[6],inactive
same,max response,[7],0.686%
same,Potency,[8],inactive
CC12CCC(C1)C(C)(C)C2O (stereo not drawn),outcome,[1],inactive
same,outcome,[9],inactive
same,Potency,[5],inactive
same,outcome,[6],inactive
CCCC(=O)Nc1ccc(OCC(O)CNC(C)C)c(C(C)=O)c1 (stereo not drawn),outcome,[1],inactive
same,Potency,[2],inactive
same,Potency,[3],inactive
same,Potency,[4],inactive
same,Potency,[5],inactive
same,outcome,[6],inactive
same,max response,[7],4%
same,Potency,[8],inactive
CCC/C=C(\C=O)CC,outcome,[1],inactive
same,Potency,[2],inactive
same,Potency,[3],inactive
same,Potency,[4],inactive
same,Potency,[5],inactive
same,outcome,[6],inactive
same,max response,[7],-24.3%
same,Potency,[8],inactive
[O]=[Mo](=[O])=[O],"activity change, negative = cytotoxicity",[1],2.84% [at 15.8 µM]
same,cytotoxicity,[3],-18.1% [at 15.8 µM]
same,"activity change, negative = cytotoxic",[9],-4.78% [at 15.8 µM]
same,cytotoxicity increase,[4],-43.2% [at 15.8 µM]
same,"viability change, negative = cytotoxic",[6],2.7% [at 15.8 µM]
same,activity change,[8],"-37.6% [at 15.8 µM, hits give high values]"
Cc1cc(-c2ccccc2)nnc1NCCN1CCOCC1,outcome,[1],inactive
same,Potency,[2],inactive
same,Potency,[3],inactive
same,Potency,[4],inactive
same,Potency,[5],inactive
same,outcome,[6],inactive
same,max response,[7],-1.81%
same,Potency,[8],inactive
CSc1cnccn1,outcome,[1],inactive
same,Potency,[3],inactive
same,outcome,[9],inactive
same,Potency,[4],inactive
same,Potency,[5],inactive
same,outcome,[6],inactive
same,Potency,[8],inactive
CCCc1ccc(O)cc1,outcome,[1],inactive
same,Potency,[2],inactive
same,Potency,[3],inactive
same,Potency,[4],inactive
same,Potency,[5],inactive
same,outcome,[6],inactive
same,max response,[7],6.55%
same,Potency,[8],inactive
C=C(C)[C@@H]1CC=C(C)CC1,outcome,[1],inactive
same,Potency,[2],inactive
same,Potency,[3],inactive
same,outcome,[9],inactive
same,Potency,[4],inactive
same,Potency,[5],inactive
same,outcome,[6],inactive
same,max response,[7],1.3%
same,Potency,[8],inactive
NCC1(Cc2noc(=O)[nH]2)CCCCC1,outcome,[1],inactive
same,Potency,[2],inactive
same,Potency,[3],inactive
same,outcome,[9],inactive
same,Potency,[4],inactive
same,Potency,[5],inactive
same,outcome,[6],inactive
same,Potency,[8],inactive
CC(=O)Nc1ccc(OC(=O)c2ccccc2OC(C)=O)cc1,outcome,[1],inactive
same,Potency,[2],inactive
same,Potency,[3],inactive
same,Potency,[5],inactive
same,outcome,[6],inactive
same,max response,[7],3.46%
Cn1c(=O)c2[nH]c(Br)nc2n(C)c1=O,outcome,[1],inactive
same,Potency,[2],inactive
same,Potency,[3],inactive
same,outcome,[9],inactive
same,Potency,[4],inactive
same,Potency,[5],inactive
same,outcome,[6],inactive
same,max response,[7],4.15%
same,Potency,[8],inactive
CC(C)OC(=O)OCOP(=O)(CO[C@H](C)Cn1cnc2c(N)ncnc21)OCOC(=O)OC(C)C,outcome,[1],inactive
same,Potency,[2],inactive
same,Potency,[3],inactive
same,Potency,[4],inactive
same,Potency,[5],inactive
same,outcome,[6],inactive
same,max response,[7],2.48%
same,Potency,[8],inactive
CCCCCC(C)O (stereo not drawn),outcome,[1],inactive
same,Potency,[2],inactive
same,Potency,[3],inactive
same,outcome,[9],inactive
same,Potency,[4],inactive
same,Potency,[5],inactive
same,outcome,[6],inactive
same,max response,[7],6.06%
same,Potency,[8],inactive
C=C(C)c1cccc(C(C)(C)N=C=O)c1,outcome,[1],inactive
same,Potency,[2],inactive
same,Potency,[3],inactive
same,Potency,[4],inactive
same,Potency,[5],inactive
same,outcome,[6],inactive
same,max response,[7],3.52%
same,Potency,[8],inactive
CC1=NN(c2ccc(S(=O)(=O)O)cc2)C(=O)C1,outcome,[1],inactive
same,Potency,[2],inactive
same,Potency,[3],inactive
same,Potency,[4],inactive
same,Potency,[5],inactive
same,outcome,[6],inactive
same,max response,[7],3.12%
same,Potency,[8],inactive
CC1OCCC1=O (stereo not drawn),outcome,[1],inactive
same,Potency,[2],inactive
same,Potency,[3],inactive
same,Potency,[4],inactive
same,Potency,[5],inactive
same,outcome,[6],inactive
same,max response,[7],3.12%
same,Potency,[8],inactive
Cn1c(=O)c2c(ncn2CCO)n(C)c1=O,outcome,[1],inactive
same,Potency,[2],inactive
same,Potency,[3],inactive
same,Potency,[4],inactive
same,Potency,[5],inactive
same,outcome,[6],inactive
same,max response,[7],3.56%
same,Potency,[8],inactive
CCC(C)C(=O)OCCc1ccccc1 (stereo not drawn),outcome,[1],inactive
same,Potency,[2],inactive
same,Potency,[3],inactive
same,outcome,[9],inactive
same,Potency,[5],inactive
same,outcome,[6],inactive
same,max response,[7],-0.807%
same,Potency,[8],inactive
Cc1ccnc(N)c1,outcome,[1],inactive
same,Potency,[2],inactive
same,Potency,[3],inactive
same,Potency,[4],inactive
same,Potency,[5],inactive
same,outcome,[6],inactive
same,max response,[7],-4.39%
same,Potency,[8],inactive
O=[N+]([O-])c1c(Cl)cc(Cl)cc1Cl,outcome,[1],inactive
same,Potency,[2],inactive
same,Potency,[3],inactive
same,outcome,[9],inactive
same,Potency,[5],inactive
same,outcome,[6],inactive
same,max response,[7],-1.77%
C=CCN1C[C@H](C(=O)N(CCCN(C)C)C(=O)NCC)C[C@@H]2c3cccc4[nH]cc(c34)C[C@H]21,outcome,[1],inactive
same,Potency,[2],inactive
same,Potency,[3],inactive
same,Potency,[4],inactive
same,Potency,[5],inactive
same,outcome,[6],inactive
same,max response,[7],0.226%
same,Potency,[8],inactive
O=C1c2ccccc2C(=O)c2cc(Cl)ccc21,"activity change, negative = cytotoxicity",[1],-1.65% [at 6.97 µM]
same,"activity change, negative = cytotoxic",[2],-1.41% [at 6.97 µM]
same,cytotoxicity,[3],-6.57% [at 6.97 µM]
same,cytotoxicity increase,[4],-5.31% [at 6.97 µM]
same,"activity change, negative = cytotoxicity",[5],4.83% [at 6.97 µM]
same,"viability change, negative = cytotoxic",[6],0.0863% [at 6.97 µM]
same,max response,[7],3.12%
same,activity change,[8],"-1.14% [at 6.97 µM, hits give high values]"
CC(C)CO,outcome,[1],inactive
same,Potency,[2],inactive
same,Potency,[3],inactive
same,Potency,[5],inactive
same,outcome,[6],inactive
same,max response,[7],-4.29%
CCOc1ccccc1OCC1CNCCO1 (stereo not drawn),outcome,[1],inactive
same,Potency,[2],inactive
same,Potency,[3],inactive
same,Potency,[4],inactive
same,Potency,[5],inactive
same,outcome,[6],inactive
same,max response,[7],2.19%
same,Potency,[8],inactive
CC(O)COC(C)(C)C (stereo not drawn),outcome,[1],inactive
same,Potency,[2],inactive
same,Potency,[3],inactive
same,Potency,[4],inactive
same,Potency,[5],inactive
same,outcome,[6],inactive
same,max response,[7],7.99%
same,Potency,[8],inactive
CCCCCCCCCOC(=O)CCCCC(=O)OCCCCCCC,Potency,[2],inactive
same,Potency,[3],43.6 µM (active)
same,outcome,[9],inactive
same,Potency,[4],24.5 µM (active)
same,Potency,[5],inactive
same,outcome,[6],inactive
same,max response,[7],0.901%
same,Potency,[8],24.5 µM (active)
CCCCOC(=O)C(C)O (stereo not drawn),Potency,[2],inactive
same,Potency,[3],inactive
same,outcome,[9],inactive
same,Potency,[4],inactive
same,Potency,[5],inactive
same,outcome,[6],inactive
same,max response,[7],11.1%
same,Potency,[8],inactive
CCCCCC/C=C/C(=O)OC,Potency,[2],inactive
same,Potency,[3],inactive
same,Potency,[5],inactive
same,outcome,[6],inactive
NCCOCCN,Potency,[2],inactive
same,Potency,[3],inactive
same,outcome,[9],inactive
same,Potency,[4],inactive
same,Potency,[5],inactive
same,outcome,[6],inactive
same,max response,[7],1.68%
same,Potency,[8],inactive
CC(C)c1ccc(C=O)cc1,Potency,[2],inactive
same,Potency,[3],inactive
same,outcome,[9],inactive
same,Potency,[4],inactive
same,Potency,[5],inactive
same,outcome,[6],inactive
same,max response,[7],13.2%
same,Potency,[8],inactive
CC(=O)C1C(=O)C=C(C)OC1=O (stereo not drawn),Potency,[2],inactive
same,Potency,[3],inactive
same,outcome,[9],inactive
same,Potency,[4],inactive
same,Potency,[5],inactive
same,outcome,[6],inactive
same,max response,[7],1.99%
same,Potency,[8],inactive
CCc1occc(=O)c1O,Potency,[2],inactive
same,Potency,[3],inactive
same,Potency,[4],inactive
same,Potency,[5],inactive
same,outcome,[6],inactive
same,max response,[7],3.56%
same,Potency,[8],inactive
Cc1ccccc1C(N)=O,Potency,[2],inactive
same,Potency,[3],inactive
same,Potency,[4],inactive
same,Potency,[5],inactive
same,outcome,[6],inactive
same,max response,[7],3%
same,Potency,[8],inactive
O=C1NC(c2ccccc2)(c2ccccc2)C(=O)N1COP(=O)(O)O,Potency,[2],inactive
same,Potency,[3],inactive
same,outcome,[9],inactive
same,Potency,[4],inactive
same,Potency,[5],inactive
same,outcome,[6],inactive
same,max response,[7],-5.37%
same,Potency,[8],inactive
